What all share (settings): mRNA level, 48 h; actives raise or lower the signal
Read-out in test [1]: Peroxisomal acyl-coenzyme A oxidase 1 (ACOX1) gene, ACOX1 (gene 51)
Nature of the test: LTEA_HepaRG_ACOX1: Life Technologies and Expression Analysis (LTEA) Assay for Peroxisomal acyl-coenzyme A oxidase 1 (ACOX1) gene using HepaRG (AID 2283467). In short, it runs like this:
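Human HepaRG hepatic cultures, 48 h treatment with test chemicals up to 100 uM. ACOX1 expression read by qRT-PCR relative to 0.5% DMSO vehicle.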

Read-out in test [2]: Alkaline Phosphatase, Placental (ALPP) gene, ALPP (gene 250)
Nature of the test: LTEA_HepaRG_ALPP: Life Technologies and Expression Analysis (LTEA) Assay for Alkaline Phosphatase, Placental (ALPP) gene using HepaRG (AID 2283468). In short, it runs like this: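 Expression of ALPP was quantified by qRT-PCR against three housekeeping genes in human HepaRG cultures treated for 48 h with an eight-point concentration series up to 100 uM. Activity in either direction was fitted relative to 0.5% DMSO.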

Read-out in test [3]: Bcl-2 (BAD) gene, BAD (gene 572)
The experiment in a line: LTEA_HepaRG_BAD: Life Technologies and Expression Analysis (LTEA) Assay for Bcl-2 (BAD) gene using HepaRG (AID 2283469). The procedure, abridged: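 Activity values reflect up- or down-regulation of BAD mRNA in human HepaRG hepatic cells treated 48 h in serum-free medium, with eight-point half-log dosing capped at 100 uM and 0.5% DMSO vehicle.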

Read-out in test [4]: Bcl-2 (BAX) gene, BAX (gene 581)
The experiment in a line: LTEA_HepaRG_BAX: Life Technologies and Expression Analysis (LTEA) Assay for Bcl-2 (BAX) gene using HepaRG (AID 2283470). In short, it runs like this: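 qRT-PCR read-out of BAX mRNA, normalized to three housekeeping genes, after 48 h chemical exposure of human HepaRG cells in serum-free induction medium; eight-point half-log series, top 100 uM, 0.5% DMSO vehicle; bidirectional fit versus DMSO.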

Read-out in test [5]: adenosine kinase (ADK) gene, ADK (gene 132)
The experiment in a line: LTEA_HepaRG_ADK: Life Technologies and Expression Analysis (LTEA) Assay for adenosine kinase (ADK) gene using HepaRG (AID 2283471). In short, it runs like this: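 Differentiated HepaRG cells dosed 48 h in serum-free induction medium, 0.5% DMSO vehicle, eight half-log concentrations from 100 uM, in duplicate. ADK mRNA by TaqMan qRT-PCR normalised to ACTB, GAPDH, POLR2A; bidirectional fit versus DMSO.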

Read-out in test [6]: Alpha-fetoprotein (AFP) gene, AFP (gene 174)
Nature of the test: LTEA_HepaRG_AFP: Life Technologies and Expression Analysis (LTEA) Assay for Alpha-fetoprotein (AFP) gene using HepaRG (AID 2283472).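 On AC50: AFP transcript by TaqMan qRT-PCR normalized to ACTB GAPDH and POLR2A.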 In short, it runs like this:
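qRT-PCR (Fluidigm TaqMan) readout of AFP transcript, normalized to three housekeeping genes, fitted bidirectionally against 0.5% DMSO baseline. HepaRG cells received chemicals for 48 h in serum-free induction medium, top concentration 100 uM, half-log steps.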

Read-out in a further test: BCL2L11 (gene 10018)
The experiment in a line: LTEA_HepaRG_BCL2L11: Life Technologies and Expression Analysis (LTEA) Assay for Bcl-2 (BCL2L11) gene using HepaRG (AID 2283473). In short, it runs like this:
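Cells were plated, cultured 48 h, switched to serum-free induction medium, then dosed in duplicate for 48 h at eight half-log concentrations up to 100 uM. Lysates underwent RNA isolation and TaqMan qRT-PCR; gain or loss versus DMSO was fitted.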

Read-out in test [7]: Apolipoprotein A-V (APOA5) gene, APOA5 (gene 116519)
Nature of the test: LTEA_HepaRG_APOA5: Life Technologies and Expression Analysis (LTEA) Assay for Apolipoprotein A-V (APOA5) gene using HepaRG (AID 2283474). In short, it runs like this:
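Human liver HepaRG cells are treated 48 h with test chemicals (100 uM top, half-log dilutions, 0.5% DMSO). APOA5 mRNA induction or loss is measured by qRT-PCR relative to vehicle.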

Read-out in test [8]: Apoptosis regulator Bcl-2 (Homo sapiens) (UniProt P10415)
Nature of the test: LTEA_HepaRG_BCL2: Life Technologies and Expression Analysis (LTEA) Assay for Bcl-2 gene using HepaRG (AID 2283475). The procedure, abridged:
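qRT-PCR read-out (Fluidigm TaqMan) of BCL2 transcript, normalised to three housekeeping genes, after 48 h chemical exposure of HepaRG cells; 8-point half-log series, top 100 uM, 0.5% DMSO vehicle. Gain or loss of signal fitted relative to DMSO baseline.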

Read-out in test [9]: Bcl-2 (BID) gene, BID (gene 637)
Nature of the test: LTEA_HepaRG_BID: Life Technologies and Expression Analysis (LTEA) Assay for Bcl-2 (BID) gene using HepaRG (AID 2283476). The procedure, abridged:
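HepaRG, 48 h exposure, 8-pt half-log series, top 100 uM, 0.5% DMSO vehicle, duplicates. Readout: BID mRNA by TaqMan qRT-PCR; housekeeping-normalized; bidirectional curve fit vs DMSO baseline.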

Read-out in another test: Caspase-3 (Homo sapiens) (UniProt P42574)
The experiment in a line: LTEA_HepaRG_CASP3: Life Technologies and Expression Analysis (LTEA) Assay for cysteine-aspartic acid protease (CASP3) using HepaRG (AID 2283477). In short, it runs like this:
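In HepaRG liver cells dosed for 48 h at up to 100 uM (eight-point, duplicate), CASP3 expression changes are scored by qRT-PCR. Activity is fitted in both directions with 0.5% DMSO as baseline.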

Read-out in test [10]: Cytochrome P450 (CYP24A1), CYP24A1 (gene 1591)
Nature of the test: LTEA_HepaRG_CYP24A1: Life Technologies and Expression Analysis (LTEA) Assay for Cytochrome P450 (CYP24A1) using HepaRG (AID 2283478). The procedure, abridged:
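Human liver HepaRG cultures receive each chemical for 48 h across an eight-point half-log series topping at 100 uM in 0.5% DMSO. Induction or suppression of CYP24A1 mRNA is scored relative to vehicle after housekeeping-gene normalization.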

Read-out in test [11]: Cytochrome P450 (CYP1A2), CYP1A2 (gene 1544)
The experiment in a line: LTEA_HepaRG_CYP1A2: Life Technologies and Expression Analysis (LTEA) Assay for Cytochrome P450 (CYP1A2) using HepaRG (AID 2283479). In short, it runs like this: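 Assesses CYP1A2 mRNA in human HepaRG liver cells after 48 h chemical exposure at up to 100 uM. Values come from qRT-PCR with bidirectional curve fitting relative to DMSO.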

Read-out in test [12]: cysteine-aspartic acid protease (CASP8), CASP8 (gene 841)
Nature of the test: LTEA_HepaRG_CASP8: Life Technologies and Expression Analysis (LTEA) Assay for cysteine-aspartic acid protease (CASP8) using HepaRG (AID 2283480). The procedure, abridged: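 Concentration-response in duplicate up to 100 uM (half-log steps, 0.5% DMSO) on differentiated HepaRG cultures for 48 h. Expression change of CASP8 mRNA is determined by TaqMan qRT-PCR with housekeeping-gene normalization.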

Read-out in test [13]: Cytochrome P450 2C19 (Homo sapiens) (UniProt P33261)
The experiment in a line: LTEA_HepaRG_CYP2C19: Life Technologies and Expression Analysis (LTEA) Assay for CYP2C19 using HepaRG (AID 2283482). In short, it runs like this: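 Human HepaRG liver cells received test chemicals for 48 h (highest 100 uM, half-log dilutions in 0.5% DMSO). CYP2C19 mRNA induction or loss is read by multiplexed qRT-PCR and fitted in both directions versus vehicle.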

Read-out in a further test: CYP2C8 (gene 1558)
The experiment in a line: LTEA_HepaRG_CYP2C8: Life Technologies and Expression Analysis (LTEA) Assay for CYP2C8 using HepaRG (AID 2283483). In short, it runs like this: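 This is a transcriptional endpoint in HepaRG cultures: 48 h exposure, highest concentration 100 uM. CYP2C8 mRNA is quantified by TaqMan qRT-PCR.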

Read-out in the next test: CYP2C9 (gene 1559)
Nature of the test: LTEA_HepaRG_CYP2C9: Life Technologies and Expression Analysis (LTEA) Assay for CYP2C9 using HepaRG (AID 2283484). The procedure, abridged: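 Eight-point concentration-response (highest 100 uM, half-log dilutions) in HepaRG cells for 48 h; CYP2C9 expression by qRT-PCR normalized to ACTB, GAPDH, POLR2A. Bidirectional fit, DMSO baseline.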

Read-out in the next test: CYP2E1 (gene 1571)
Nature of the test: LTEA_HepaRG_CYP2E1: Life Technologies and Expression Analysis (LTEA) Assay for CYP2E1 using HepaRG (AID 2283485). The procedure, abridged: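 CYP2E1 transcript was measured by TaqMan qRT-PCR in human HepaRG cultures after 48 h chemical exposure (top 100 uM, half-log steps, 0.5% DMSO vehicle). Housekeeping-gene normalization; gain or loss fitted relative to DMSO baseline.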

Read-out in a further test: CYP4A11 (gene 1579)
Nature of the test: LTEA_HepaRG_CYP4A11: Life Technologies and Expression Analysis (LTEA) Assay for CYP4A11 using HepaRG (AID 2283486). In short, it runs like this:
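Readout is CYP4A11 mRNA induction or suppression (qRT-PCR, ACTB/GAPDH/POLR2A normalization) in human HepaRG cells after 48 h chemical treatment, concentrations to 100 uM in 0.5% DMSO, fitted bidirectionally against vehicle.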

Read-out in test [14]: Cytochrome P450 (CYP2B6), CYP2B6 (gene 1555)
The experiment in a line: LTEA_HepaRG_CYP2B6: Life Technologies and Expression Analysis (LTEA) Assay for Cytochrome P450 (CYP2B6) using HepaRG (AID 2283481). In short, it runs like this:
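Using 48 h treatment of HepaRG cells in serum-free induction medium, concentrations spanned half-log steps from 100 uM in 0.5% DMSO vehicle. CYP2B6 mRNA induction or loss is scored by qRT-PCR against DMSO.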

The text below walks through data of PubChem BioAssay (EPA / NIEHS).

One may read the AC50 as the midpoint of the concentration-response curve, whichever way the signal moves.

Calls of active or inactive are those of the source. How the source made its calls: active means hit-call score of the fitted dose curve at least 0.9, where 1 is the maximum; inactive means score below 0.9.

Sequence of Apoptosis regulator Bcl-2 (Homo sapiens) (P10415 whole entry, looked up): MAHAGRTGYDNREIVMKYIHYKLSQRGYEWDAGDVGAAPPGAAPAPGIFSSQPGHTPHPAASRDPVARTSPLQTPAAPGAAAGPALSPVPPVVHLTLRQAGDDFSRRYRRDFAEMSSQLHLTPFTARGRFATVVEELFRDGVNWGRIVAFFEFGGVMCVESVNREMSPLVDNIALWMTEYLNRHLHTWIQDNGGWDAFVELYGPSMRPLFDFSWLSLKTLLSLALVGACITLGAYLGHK
Sequence of Cytochrome P450 2C19 (Homo sapiens) (P33261 whole entry, looked up): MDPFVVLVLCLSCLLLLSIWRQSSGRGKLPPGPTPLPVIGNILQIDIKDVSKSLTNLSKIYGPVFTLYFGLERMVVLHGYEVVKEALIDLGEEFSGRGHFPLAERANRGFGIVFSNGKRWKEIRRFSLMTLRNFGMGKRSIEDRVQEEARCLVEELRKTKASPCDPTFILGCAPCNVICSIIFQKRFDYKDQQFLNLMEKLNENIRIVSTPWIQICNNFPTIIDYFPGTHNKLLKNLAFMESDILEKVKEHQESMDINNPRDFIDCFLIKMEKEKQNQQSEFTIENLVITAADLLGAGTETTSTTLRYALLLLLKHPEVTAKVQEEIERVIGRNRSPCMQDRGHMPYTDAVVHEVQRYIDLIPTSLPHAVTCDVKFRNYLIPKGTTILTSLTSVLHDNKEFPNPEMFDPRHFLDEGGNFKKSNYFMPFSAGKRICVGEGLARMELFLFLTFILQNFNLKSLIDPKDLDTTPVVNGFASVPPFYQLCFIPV
Sequence of Caspase-3 (Homo sapiens) (P42574 whole entry, looked up): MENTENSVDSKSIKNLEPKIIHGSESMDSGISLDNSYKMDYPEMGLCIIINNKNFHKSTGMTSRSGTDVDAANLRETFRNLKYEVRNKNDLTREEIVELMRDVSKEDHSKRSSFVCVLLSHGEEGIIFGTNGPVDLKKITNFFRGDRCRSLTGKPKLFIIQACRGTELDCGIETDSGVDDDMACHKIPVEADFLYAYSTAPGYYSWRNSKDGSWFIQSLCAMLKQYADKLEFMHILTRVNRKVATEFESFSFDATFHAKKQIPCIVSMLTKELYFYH

Take `CCCCCCCCCCCCCCOS(=O)(=O)O`: the compound was classed as inactive (in test [1]; in test [2]; in test [3]; in [4]; in test [5]; with BCL2L11 (gene 10018)). For the same compound, the outcome (in test [7]; in test [8]; in [9]; in the test with Caspase-3 (Homo sapiens); in test [10]; in test [11]) was inactive. The result in test [12] and in [13] was inactive. Moreover, the AC50 in test [6] is 50 µM (active); in the test with CYP2C8 (gene 1558), 12.6 µM (active); with CYP2C9 (gene 1559) it was 64.4 µM (active); with CYP2E1 (gene 1571) it was 42.3 µM (active); in the test with CYP4A11 (gene 1579) it was 4.9 µM (active).
`CCCC[C@H]1CN(CC2CCOCC2)C(=O)OC12CCN(C1(C)CCN(C(=O)c3c(C)ncnc3C)CC1)CC2`: the compound was called inactive in [1], in test [2], in [3], in test [4], in test [5] and in test [6]. The call (with BCL2L11 (gene 10018); in test [7]; in [8]; in test [9]; with Caspase-3 (Homo sapiens); in [10]) was inactive. The compound was classed as inactive (in [11]; in test [12]; in test [13]; with CYP2C8 (gene 1558); with CYP2C9 (gene 1559); with CYP2E1 (gene 1571)). For the same compound, the compound was called inactive with CYP4A11 (gene 1579).
Turning to `CCCCCCCC(=O)OC`, the call in test [1], in [2], in [3], in test [4], in test [5] and in test [6] was inactive. For the same compound, the compound was called inactive (with BCL2L11 (gene 10018); in test [7]; in [8]; in test [9]; with Caspase-3 (Homo sapiens); in [10]). In addition, the outcome (in test [11]; in [12]; in test [14]; in test [13]; with CYP2C9 (gene 1559); with CYP2E1 (gene 1571)) was inactive. In the test with CYP4A11 (gene 1579), the call was inactive. In addition, in the test with CYP2C8 (gene 1558), the half-maximal activity concentration (AC50) is 12 µM (active).
